# Source: PubChem BioAssay (National Center for Advancing Translational Sciences (NCATS))
# Sampled rows, rich in hits. Any-hit rate of the full collection: about 17%.
# TDP1 cell noCPT = qHTS for Inhibitors of human tyrosyl-DNA phosphodiesterase 1 (TDP1): qHTS in cells in absence of CPT | DT40 Tdp1-/- hTDP1 cells, no CPT, ATP luminescence, 48 h | Potency, µM (series often up to 46.2 µM), without a hit: at the top dose activity change, negative = growth inhibition, usual class: inhibitors | 420,000 tested, 15% active; further: on the % scale 0 is the no-effect control and ±100 the full control effect; nearly all actives have a fitted effect of over 55% in size
#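 Chicken DT40 Tdp1-/- cells complemented with human TDP1, screened without camptothecin (DMSO vehicle only), 400 cells/well. Compounds pin-transferred, cells incubated at 37 °C for at least 48 hr. Growth read as ATP-dependent luminescence (CellTiter-Glo, 30 min at RT).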
# HT1080-NT tox = qHTS for induction of synthetic lethality in tumor cells producing 2HG: qHTS for the HT-1080-NT fibrosarcoma cell line | HT-1080-NT fibrosarcoma viability, CellTiter-Glo ATP luminescence, 48 h | Potency, µM (highest dose often 46.1 µM), for the others: at the top dose activity, negative = less viability, actives largely listed as cytotoxic | 360,000 tested, 1.6% active;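 further: NT is the 2HG producing partner of a matched IDH1 knockdown line; 0% = DMSO-treated cells and -100% = media-only wells without cells; nearly all actives have a fitted effect of over 55% in size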
#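 Compounds were tested in concentration-response format on HT-1080-NT cells for 48 hours at 37 degrees C. Cell viability came from CellTiter-Glo luminescence; curves were classified by r2, response magnitude and activity.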
# TGFb inhibitor = qHTS for Inhibitors of TGF-b | 410,000 tested, 1.2% active | Potency, µM (doses to about 46.1 µM), for the others: top-dose activity, negative = inhibition, most hits filed as inhibitors | AID 588855, 2011 | HepG2 CAGA-GFP TGF-b/SMAD3 reporter, GFP fluorescence, 18 h; TGF-beta stimulated, 500 pg/mL final; further: on the % scale 0 is the no-effect control and ±100 the full control effect; nearly all actives have a fitted effect of over 65% in size
#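 GFP signal (ex488/em500-530) from TGF-beta-stimulated HEPG2 CAGA-GFP cells, 500 pg/mL final, 18 h at 37 degrees C in DMEM plus 1% FBS, normalized to unstimulated and DMSO-stimulated controls.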
# HT1080 IDH1KD tx = qHTS for induction of synthetic lethality in tumor cells producing 2HG: qHTS for the HT-1080-IDH1KD cell line; 360,000 tested, 2% active; Potency, µM (top dose mostly 46.1 µM), for inactives: at the top dose activity, negative = toxicity, actives largely listed as cytotoxic; HT-1080 IDH1 knockdown viability, ATP luminescence, 48 h;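 further: 0% = DMSO wells and -100% = cell-free medium wells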
#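 IDH1KD HT-1080 cells, 750/well, RPMI + 5% FBS; compound pinned after 2 h settling; 48 h, 37 °C; CellTiter-Glo luminescence; % activity normalised to DMSO and no-cell wells; curves fitted, classed by r2 and efficacy.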
# HepG2 tox = qHTS for Inhibitors of TGF-b: Cytotox Counterscreen; Potency, µM (series often up to 46.1 µM), for inactives: at the top dose activity change, negative = cytotoxicity, actives largely listed as cytotoxic; 410,000 tested, 0.76% active; HepG2 CAGA-GFP viability, ATP luminescence, 18 h; AID 588856, 2011
#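 CellTiter-Glo luminescence gave cytotoxicity after 18 hours at 37 degrees C. The cells were HepG2 CAGA-GFP in 1% FBS DMEM, stimulated with 500 pg/mL TGF-beta after compound addition. %Activity was normalised to no-cell wells (complete cell-killing) and DMSO (no toxicity), and curves were fitted and classified.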
# TDP1 cell CPT = qHTS for Inhibitors of human tyrosyl-DNA phosphodiesterase 1 (TDP1): qHTS in cells in presence of CPT | chicken DT40 Tdp1-/-;hTDP1 cells + 20 nM CPT, ATP luminescence, 48 h | Potency, µM (titrated, usually from 46.2 µM), inactives show at the highest dose activity change, negative = growth inhibition, usual class: inhibitors | 420,000 tested, 12% active; further: on the % scale 0 is the no-effect control and ±100 the full control effect; nearly all actives have a fitted effect of over 55% in size
#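 Cell growth measured by CellTiter-Glo luminescence after a minimum 48 h, 37 C compound exposure with 20 nM CPT in Tdp1-knockout DT40 cells stably expressing hTDP1, seeded 400/well; qHTS titration format.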
# Numbers without * were called inactive; ? = inconclusive; . = not tested or not shown; [ ] = remark or other dose. The call rests on the fitted dose curve; in most records, active means well fitted curve in the direction sought with a large enough effect; inconclusive means small, poorly fitted or top-dose-only effect, or another doubt; inactive means no such curve, though single readings can be large; an effect the other way counts as inactive or inconclusive. Potency means the concentration at half of the fitted maximal effect.
SMILES,TDP1 cell noCPT,HT1080-NT tox,TGFb inhibitor,HT1080 IDH1KD tx,HepG2 tox,TDP1 cell CPT
CCc1noc(C)c1C(=O)N1CCCSC1=Nc1ccccc1,-24%,1%,0%,-1%,-19%,0%
O=C(/C=C/c1ccco1)NC(=S)Nc1ccccc1,26µM*,-21%,?,-18%,-1%,-28%
CC(=O)NC(Cc1c[nH]c2ccccc12)C(=O)OCC(=O)N1CCN(S(=O)(=O)c2ccc(Cl)cc2)CC1 (stereo not drawn),4%,-3%,1%,8%,-21%,-9%
CN(CC(=O)Nc1ccccc1Sc1ccccc1)Cc1nc2ccccc2c(=O)[nH]1,18µM*,-21%,?,?,0%,?
Cc1sc2nc(-c3ccccn3)[nH]c(=O)c2c1-c1ccccc1,10µM*,?,?,?,-12%,9.2µM*
CN(C)c1ccc(/C=C(\Cl)c2nc3ccccc3s2)cc1,21µM*,-17%,21%,-29%,-15%,16µM*
COc1ccc(NC(=O)CSC2=Nc3ccccc3C3=NC(CCC(=O)NC4CCCCC4)C(=O)N23)cc1Cl (stereo not drawn),23µM*,.,-7%,.,5%,?
O=C(Nc1ncccn1)c1ccc([N+](=O)[O-])o1,?,?,?,?,-47%,?
COc1cccc(CNS(=O)(=O)c2c(C)[nH]c(C)c2C(=O)N2CCCCC2)c1,?,1%,-20%,14%,-2%,26µM*
CCC(C)(C)c1ccc(OCCCC[n+]2ccccc2)c(C(C)(C)CC)c1,0.012µM*,16µM*,?,?,-104%,0.58µM*
CCn1cc(C(=O)O)c(=O)c2cc(F)c(N3CCN(C(=S)NC(=O)c4ccc(F)c(F)c4)CC3)cc21,?,-1%,4%,-1%,-43%,?
Cc1ccc2c(c1)C(c1ccccc1)N(C(=O)c1ccccc1F)CC(=O)N2 (stereo not drawn),?,.,1%,.,-12%,18µM*
CC(C)(C)CC(C)(C)N=C1Nc2cc(Cl)c(Cl)cc2NC12C[C@H]1CCC(=O)N3CC[C@@H](C2)[C@@H]13 (stereo partly drawn),?,-16%,11µM*,-6%,13µM*,?
O=C(NCCCN1CCCC1=O)Nc1ccc([N+](=O)[O-])cc1,2%,12%,-12%,14%,-10%,-1%
CCCCC(=O)N(CCC)CCC,1%,8%,2%,0%,1%,8%
COc1cccc(CNC(=S)Nc2cc(C)ccc2C)c1,26µM*,2%,-1%,-1%,-5%,18µM*
CS(=O)(=O)N1CCn2c1nc1ccccc12,-22%,9%,0%,7%,0%,14%
COc1ccccc1C(=O)NC(=O)Nc1c(C)cc(C)cc1C,-25%,3%,?,4%,-22%,?
CCC(C)C(=O)Nc1nc(C)c(-c2csc(Nc3ccc(Cl)cc3)n2)s1 (stereo not drawn),9.2µM*,-2%,?,-9%,-8%,16µM*
Cc1ccc(Cl)cc1N1CCN(C(=O)c2ccc3c(Cl)c4c(nc3c2)CCCC4)CC1,?,.,?,.,-9%,?
CCOC(=O)N1CCN(C(=O)C[C@@H]2C[C@@]3(C(=O)OC)CCCCC=C3N(CCc3ccc(OC)c(OC)c3)C2=O)CC1,?,7%,.,16%,.,?
Cc1cc(=O)c2c(C)ccc(C)c2[nH]1,9.2µM*,2%,-9%,4%,-1%,?
CCOc1ccc(NC(=O)c2cc3c(=O)n4cccc(C)c4nc3s2)cc1,-4%,.,5%,.,7%,8%
CCOc1ccc(CNC(=O)c2cccc(NC(=O)N3CCSc4ncccc43)c2)cc1OC,16µM*,.,-1%,.,-21%,16µM*
CC(NC(=O)Cn1ccsc1=N)C12CC3CC(CC(C3)C1)C2 (stereo not drawn),23µM*,?,-5%,-22%,-38%,16µM*
SMILES,TDP1 cell noCPT,HT1080-NT tox,TGFb inhibitor,HT1080 IDH1KD tx,HepG2 tox,TDP1 cell CPT
CC1CCN(CC(=O)Nc2ccccc2-c2ccccc2)CC1,?,10%,?,4%,-15%,18µM*
CSCCC(NC(=O)c1ccco1)C(=O)NC1CCCCCC1 (stereo not drawn),-13%,-2%,0%,1%,-4%,-5%
COc1cc(/C(C)=N/N2CCN(c3ccccc3OC)CC2)ccc1O,9%,6%,-2%,15%,5%,-10%
CCCCCCN1C[C@H](n2cc(C3CC3)nn2)[C@@H](O)C[C@@H]1c1ccc(Cl)cc1,?,-1%,?,-1%,-53%,?
Cc1ccc(C(C(=O)NCC2CCCO2)N(C(=O)c2snc(C(N)=O)c2N)c2ccc(F)cc2)o1 (stereo not drawn),?,5%,2%,1%,6%,-17%
CC1(C)CC(=O)C2=C(C1)NC(SCC(=O)Nc1ccccc1)=C(C#N)C21CCCCC1,?,?,?,-16%,-36%,?
COc1ccccc1NC(=O)CN1CCN(c2ccc(Cl)cc2)CC1,16µM*,-3%,?,0%,0%,21µM*
CCCN(C(=O)c1cc2c(s1)-c1ccccc1SC2)c1ccccc1F,16µM*,.,.,.,-30%,?
CCOc1ccc2nc(N3CCCC(C(=O)NCCCN4CCCCC4)C3)sc2c1 (stereo not drawn),?,18µM*,-4%,?,-35%,?
Cc1ccc(NC(=O)c2nc[nH]c2C(=O)NCCCCNC(=O)c2[nH]cnc2C(=O)Nc2ccc(C)cc2)cc1,8.2µM*,?,-6%,23%,7%,?
